# TGFb SMAD3 inh = blocks TGF-b signaling; HepG2 CAGA-GFP TGF-b/SMAD3 reporter, GFP fluorescence, 18 h; TGF-beta stimulated, 500 pg/mL final; Potency, µM (series often up to 46.1 µM), hits mostly inhibitors; hit rate 1.2% among 410,000; further: nearly all actives have a fitted effect of over 65% in size
#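 GFP signal (ex488/em500-530) from TGF-beta-stimulated HEPG2 CAGA-GFP cells, 500 pg/mL final, 18 h at 37 degrees C in DMEM plus 1% FBS, normalized to unstimulated and DMSO-stimulated controls.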
# HepG2 tox = HepG2 cytotoxicity, counter-screen for TGF-b inhibitors; Potency, µM (titrated, usually from 46.1 µM), most hits filed as cytotoxic; hit rate 0.76% among 410,000; HepG2 CAGA-GFP viability, ATP luminescence, 18 h
#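 HepG2 CAGA-GFP cells (1000/well, DMEM with 1% FBS) received compound, then TGF-beta at 500 pg/mL final, and were incubated 18 hours at 37 degrees C. Viability was read by CellTiter-Glo luminescence. Media-only wells were set as complete cell-killing and DMSO as no toxicity.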
# S2 tox = viability counter-screen for ATXN expression inhibitors. S2 cells (HEK-293 line with an ATXN2-luciferase reporter) viability, CellTiter-Fluor protease fluorescence, 24 h. Potency, µM (doses to about 56.7 µM), hits mostly cytotoxic. hit rate 0.49% among 400,000. AID 651635; further: nearly all actives have a fitted effect of over 40% in size
# DRD3 agonist = D3 dopamine receptor (human) agonism | P35462 | D3R DiscoveRx beta-arrestin cells, luminescence, 90 min | max activation, % | hit rate 0.58% among 410,000; in the data active means max activation above about 30%
# Target sequence (P35462 whole entry, looked up): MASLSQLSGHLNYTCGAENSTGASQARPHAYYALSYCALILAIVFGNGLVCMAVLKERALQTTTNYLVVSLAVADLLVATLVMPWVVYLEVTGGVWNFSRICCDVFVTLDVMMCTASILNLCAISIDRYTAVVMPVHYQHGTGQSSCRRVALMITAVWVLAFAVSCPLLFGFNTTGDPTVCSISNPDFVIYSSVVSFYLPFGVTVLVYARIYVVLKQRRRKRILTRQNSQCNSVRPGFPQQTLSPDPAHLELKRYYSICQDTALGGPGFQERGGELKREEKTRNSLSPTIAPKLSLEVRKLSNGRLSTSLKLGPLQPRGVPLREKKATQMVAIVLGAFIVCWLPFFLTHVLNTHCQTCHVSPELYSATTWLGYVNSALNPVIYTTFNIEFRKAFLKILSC
#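 Cells at 1500/well, incubated overnight, then treated with pinned compounds (dopamine as control) for 90 min at 37 degrees C. DiscoveRx reagent added for 30 - 60 minutes at room temperature; luminescence read.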
# D3 antag = antagonists of human D3 dopamine receptor; P35462; hit rate 2.5% among 360,000; max response, negative = inhibition, %; AID 652054; D3R cells, DiscoveRx beta-arrestin luminescence, antagonist mode; stronger effect = lower value; in the data active means max response below about -50%; inconclusive means no clear call, values can overlap the other calls
#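 Cells expressing the human receptor were seeded at 1500 cells/well, incubated overnight at 37 degrees C in 5% CO2, then exposed to library compounds with dopamine controls for 90 minutes at 37 degrees C before luminescent detection.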
# ATXN2 expr inh = ATXN2 expression inhibition; HEK-293 ATXN2-luciferase reporter, luminescence, 24 h; Potency, µM (titrated, usually from 57 µM), hits mostly inhibitors; hit rate 0.72% among 360,000; AID 1745845; further: nearly all actives have a fitted effect of over 55% in size
#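 ATXN2-luciferase reporter cells (luciferase flanked by upstream and downstream ATXN2 gene portions) were treated 24 h at 37 °C with compounds at up to 57 uM. SteadyGlo luminescence gave expression; GF-AFC fluorescence gave viability.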
# A number is an active result; i = inactive; ? = inconclusive; nt = no result shown. Sampled rows, rich in hits. Any-hit rate of the full collection: about 4.8%. Unless noted, the call rests on the fitted dose curve; in most records, active means well fitted curve in the direction sought with a large enough effect; inconclusive means small, poorly fitted or top-dose-only effect, or another doubt; inactive means no such curve, though single readings can be large; an effect the other way counts as inactive or inconclusive.
SMILES,TGFb SMAD3 inh,HepG2 tox,S2 tox,DRD3 agonist,D3 antag,ATXN2 expr inh
COC1=C(C)C(=O)C2=C(C1=O)C(CO)N1C(C#N)C3CC4C(C1C2N1CCOC41)N3C (configuration not stated),7.1µM,i,?,i,i,?
O=C(NC(c1cccnc1)C(F)(F)F)c1cnn(-c2nccc(-c3cccs3)n2)c1C1CC1 (configuration not stated),nt,nt,i,nt,nt,nt
O=c1[nH]c(=O)n(C2CCCCCC2)c(O)c1C=NC1CCN(Cc2ccccc2)CC1,i,i,i,i,-58,i
Cc1ccc(CN2C3CCCC2CC(NC(=O)Nc2cccc(F)c2)C3)cc1 (configuration not stated),i,i,i,i,-99,i
CCC(=NCc1cc(OC)cc(OC)c1)c1c(O)n(C)c(=O)n(C)c1=O,i,i,i,39,i,i
COC1=CC=C2[C@H]3Cc4ccc(OC)c5c4[C@@]2(CCN3C)[C@H]1O5,i,i,?,i,-66,i
CCOC(=O)[C@]12Cc3cc(C)ccc3[C@H]1N(CCC(=O)OC)C(=O)c1cc(OC)ccc12,nt,nt,16µM,i,i,22µM
CCOC(=O)[C@]12Cc3c(cc(OC)c(OC)c3OC)[C@H]1N(C)C(=O)c1cc(OC)ccc12,nt,nt,nt,i,i,11µM
O=C(CN1CC=C(c2ccccc2)CC1)Nc1cc(Cl)ccc1Cl,13µM,i,i,i,i,i
Fc1cc(Br)ccc1CBr,nt,nt,i,nt,nt,i
O=C(Nc1ccccc1)NC1CC2CCC(C1)N2 (configuration not stated),i,i,i,i,i,i
Cc1ccc(S(=O)(=O)N2CCCCC2)cc1NC(=O)CN1CC=C(c2ccccc2)CC1,i,i,i,i,i,i
CCOC(=O)[C@]12Cc3cc(OC)ccc3[C@H]1N(Cc1ccccc1)C(=O)c1ccccc12,?,i,?,i,i,?
CCOC(=O)[C@]12Cc3ccccc3[C@H]1N(CCC(=O)OC)C(=O)c1ccccc12,nt,nt,?,i,i,i
COc1ccc2nc(N3CCN(C(=O)CS(=O)(=O)c4ccc(C)cc4)CC3)sc2c1,?,i,nt,i,nt,nt
CN[C@]1(c2ccccc2Cl)CCCCC1=O,nt,nt,i,nt,nt,nt
CCOC(=O)[C@]12Cc3cc(C)ccc3[C@H]1N(C1CCCCC1)C(=O)c1cc(OC)ccc12,nt,nt,4.5µM,i,-64,5µM
CC(=O)O[C@H]1C[C@H](O[C@H]2[C@@H](O)C[C@H](O[C@H]3[C@@H](O)C[C@H](O[C@H]4CC[C@@]5(C)[C@H](CC[C@@H]6[C@@H]5C[C@@H](O)[C@]5(C)[C@@H](C7=CC(=O)OC7)CC[C@]65O)C4)O[C@@H]3C)O[C@@H]2C)O[C@H](C)[C@H]1O[C@@H]1O[C@H](CO)[C@@H](O)[C@H](O)[C@H]1O,nt,nt,nt,i,nt,nt
CC(Cc1ccccc1)NCCCCl (configuration not stated),nt,nt,i,nt,nt,i
COC(COC(N)=O)C1=C(N2CC2)C(=O)C(C)=C(N2CC2)C1=O (configuration not stated),?,i,?,i,i,3.5µM
COc1ccc2c(c1O)[C@]13CCN(C)[C@H](C2)[C@@H]1CCC(=O)C3,i,i,i,i,i,i
CCOC(=O)[C@]12Cc3cc(C)ccc3[C@H]1N(C(C)C)C(=O)c1ccccc12,nt,nt,nt,i,i,?
CC1Cc2ccccc2N1C(=O)COC(=O)c1ccc(Cl)nc1 (configuration not stated),i,i,i,i,i,i
Clc1ccc(C[n+]2c(-c3ccccc3)cc(-c3ccccc3)cc2-c2ccccc2)cc1,?,i,10µM,i,i,?
COc1ccc(NC(=O)c2c(C)nn(Cc3ccccc3Cl)c2Cl)cc1Cl,i,i,?,i,i,i
SMILES,TGFb SMAD3 inh,HepG2 tox,S2 tox,DRD3 agonist,D3 antag,ATXN2 expr inh
CCOC(=O)[C@]12Cc3ccccc3[C@H]1N(C(C)C)C(=O)c1cc(OC)ccc12,nt,nt,nt,i,i,?
CCOC(=O)[C@]12Cc3cc(OC)ccc3[C@H]1N(C1CCCCC1)C(=O)c1cc(OC)ccc12,nt,nt,13µM,i,?,20µM
CCCCCCCCN1C(=O)[C@H](CC(=O)N2CCCCC2)C[C@@]2(C(=O)OCC)CCCC=C12,nt,nt,?,i,i,?
COc1ccc(CCNC(=O)c2ccc3c(c2)N=C(C)c2cc(C)ccc2S3)cc1OC,?,i,?,i,nt,?
CCOc1ccc(C2(C#N)CC[N+](C)(C)CC2)cc1,i,i,i,i,-51,i
C[C@@H]1O[C@@H](O[C@H]2C[C@@H](O)[C@]3(CO)[C@H]4[C@H](O)C[C@]5(C)[C@@H](C6COC(=O)C6)CC[C@]5(O)[C@@H]4CC[C@]3(O)C2)[C@H](O)[C@H](O)[C@H]1O (some centres not stated),?,i,?,i,i,0.56µM
COc1ccc(C2(C#N)CC[N+](C)(C)CC2)cc1,i,i,i,i,i,i
Cc1[nH]n(-c2ccccc2)c(=O)c1C(c1cccc([N+](=O)[O-])c1O)c1c(C)[nH]n(-c2ccccc2)c1=O,?,i,i,i,-70,i
CC(C)(C)n1nnnc1C(c1cc2ccccc2o1)N1CCC2(CC1)C(=O)NCN2c1ccccc1 (configuration not stated),?,i,nt,i,-99,i
O=c1[nH]c(=O)n(C2CCCCCC2)c(O)c1C=NCC1CCCO1 (configuration not stated),i,i,i,i,-51,i
CCOC(=O)[C@]12Cc3ccccc3[C@H]1N(C)C(=O)c1cc(OC)ccc12,nt,nt,nt,i,?,?
CCCC12CN3CCN(CC(C3)/C1=N\NC(=O)c1ccncc1)C2,i,i,i,i,i,i
CCCCCN1C(=O)c2ccccc2[C@@]2(C(=O)OCC)Cc3cc(OC)ccc3[C@@H]12,nt,nt,13µM,i,i,?
Cn1c(O)c(C=NC2CCN(Cc3ccccc3)CC2)c(=O)[nH]c1=O,i,i,i,i,i,i
COc1cc(NC(=O)c2cc3cc4ccc(C)cc4nc3o2)cc(OC)c1OC,i,i,?,i,nt,?
CCC12CN3CCN(CC(C3)/C1=N/NC(=O)c1ccncc1)C2,1.1µM,i,i,i,i,i
CCC(=NCc1ccc2c(c1)OCO2)c1c(O)n(C)c(=O)n(C)c1=O,i,i,i,i,?,i
CCOC(=O)/C=C(C)/C=C/C[C@@H](C)CCCC(C)C,nt,nt,nt,i,nt,nt
COc1ccc2c(c1)CCc1c(C(=O)Nc3c(C)nn(Cc4ccccc4C)c3C)noc1-2,13µM,i,?,i,nt,i
COc1cc(C(c2c(C)[nH]n(-c3ccccc3)c2=O)c2c(C)[nH]n(-c3ccccc3)c2=O)cc(OC)c1OC,?,i,i,i,i,i

# From PubChem
